Experimental data reported in PubChem BioAssay (NCI).
Compounds without any hit were thinned out: in the full panel of roughly 79,000, 15% have a hit. Active and inactive are the calls of the source. No stated cut-off is given here; in the data, active means growth inhibition above about 70%; inactive means the rest.

Test: NCI Yeast Anticancer Drug Screen. Data for the bub3 strain (AID 167)
Settings: S. cerevisiae bub3 mutant strain, at 50.0 µM, hits give high values
Description: Growth inhibition of yeast strains with defined genetic alterations is measured as a screen for potential anti-cancer activity. Selected strains with alterations in DNA damage repair or cell cycle control were exposed to compounds and growth inhibition was measured relative to vehicle treated controls. The strain used in this assay is bub3
For `CCCCCCCCCCCNc1ncnc2[nH]ncc12`, the growth inhibition was -2.05% (inactive). In the case of `CC(=O)Oc1ccc(C(c2ccc(OC(C)=O)cc2)c2ccccn2)cc1`, the growth inhibition is reported as -40.9% (inactive). For `C/C(COC(=O)c1cc(C)nc2ccccc12)=N\O`, the growth inhibition was 21.1% (inactive). With `COCCCNc1ncnc2c1cnn2-c1ccc(Cl)cc1` the growth inhibition was -9.45% (inactive). For `Cc1ccc(SCCN)cc1`, the growth inhibition was -0.35% (inactive). With `O=C(NC(CSSCC(NC(=O)OCc1ccccc1)C(=O)O)C(=O)O)OCc1ccccc1` (stereo not given) the growth inhibition was -33% (inactive). For `O=C(c1ccccc1)c1ccccc1-c1nc2ccccc2c(=O)o1`, the growth inhibition was 30.8% (inactive). For `NCCCCCC(=O)O`, the growth inhibition was -22% (inactive). In the case of `CC1=C(CN(CC(=O)O)CC(=O)O)C(=O)C(C(C)C)=C/C1=C(\c1ccccc1S(=O)(=O)O)c1cc(C(C)C)c(O)c(CN(CC(=O)O)CC(=O)O)c1C`, the growth inhibition is reported as 0.75% (inactive). With `Cc1ccc(-c2n[nH]c(=O)n2/N=C\c2ccc([N+](=O)[O-])cc2)cc1` the growth inhibition was -11.9% (inactive). With `Nc1cccc(N2N=C(C(=O)O)CC2=O)c1` the growth inhibition was -2.7% (inactive). With `COC(=O)C1CSCN1` (stereo not given) the growth inhibition was -3.5% (inactive). In the case of `Clc1ccccc1-c1nc(-c2ccncc2)no1`, the growth inhibition is reported as 57.6% (inactive). With `CC(=O)Nc1ccc2oc(=O)ccc2c1` the growth inhibition was -4.2% (inactive). For `COc1cc2c(cc1OC)C1c3cc(OC)c(OC)cc3CC(=O)N1CC2` (stereo not given), the growth inhibition was 24.5% (inactive). With `Cc1ccc2snc(C(=O)O)c2c1[N+](=O)[O-]` the growth inhibition was -13.6% (inactive). In the case of `OCCN(Cc1ccccn1)Cc1ccccn1`, the growth inhibition is reported as 8.4% (inactive). In the case of `COc1cc(Cc2cc(OC)c(OC)c(OC)c2)ccc1O`, the growth inhibition is reported as 19.1% (inactive). For `O=C(Nc1ccc2ncccc2c1)Nc1ccc2ncccc2c1`, the growth inhibition was -10.4% (inactive). For `Cc1ccc(SC(C)/C=C/NNC2=NC(c3ccccc3)C(c3ccccc3)=NN2)cc1` (stereo not given), the growth inhibition was 13.7% (inactive). With `Cc1[nH]n(-c2ccccc2)c(=O)c1/C=N\C(N)=S` the growth inhibition was -48% (inactive). In the case of `CC(C#N)c1cn(S(=O)(=O)c2ccccc2)c2ccccc12` (stereo not given), the growth inhibition is reported as 52.7% (inactive). In the case of `Cc1cc2c(=O)c3ccccc3[nH]c2c(C(=O)O)c1C`, the growth inhibition is reported as -14.7% (inactive). For `CC1(C)CC(C2=NCCO2)CC(C)(C)N1`, the growth inhibition was 15.2% (inactive). In the case of `COc1ccc2nc3cccc([N+](=O)[O-])c3c(NCCC(=O)O)c2c1`, the growth inhibition is reported as -5.25% (inactive). With `Nc1ccc(C2SCC(=O)N2NS(=O)(=O)c2cccc(C(=O)O)c2)cc1` (stereo not given) the growth inhibition was -46.2% (inactive). For `Nc1ccc(-c2nc3ccc(N)cc3[nH]2)cc1`, the growth inhibition was -4% (inactive). For `CCCCC(CC)C1OCC(O)CO1` (stereo not given), the growth inhibition was -13.2% (inactive). In the case of `Cn1c(COc2ccc(/C=N\N3CCN(/N=C\c4ccc(OCc5c[n+]6ccccc6n5C)cc4)CC3)cc2)c[n+]2ccccc12`, the growth inhibition is reported as -5.95% (inactive). For `CCC(CO)N1CNC(=S)NC1` (stereo not given), the growth inhibition was 4.7% (inactive). In the case of `O=C1NC(=O)c2ccc(Br)c3cccc1c23`, the growth inhibition is reported as 19.9% (inactive). For `CC(C)CC1NC(=O)C(C(C)C)NC(=O)CC(C)COC(=O)C(CC(C)C)N(C)C(=O)C(C(C)C)NC(=O)C(C(C)C)OC1=O` (stereo not given), the growth inhibition was 8.1% (inactive). For `Cc1cc(C)c(NS(=O)c2cccc(Cl)c2)c(C)c1` (stereo not given), the growth inhibition was -35.2% (inactive). For `CCCCCCCC/C=C/CCCCCCCC(=O)NN(C)C`, the growth inhibition was -3.95% (inactive). With `CCCCN=C=C(c1ccccc1)c1ccccc1` the growth inhibition was -7.75% (inactive). For `CC=C1C(C(=O)O)C1C(=O)O` (stereo not given), the growth inhibition was 15.3% (inactive). In the case of `O=C(NCCO)c1ccc(Cl)cc1`, the growth inhibition is reported as -32.4% (inactive). With `COc1ccc(/C=N/Nc2nc3ccccc3c(=O)n2-c2ccccc2)cc1` the growth inhibition was -11% (inactive). For `Cc1n[n+](Cc2ccccc2)c2sc(N)nn12`, the growth inhibition was 26.9% (inactive). With `CC(C)=CC(Cc1ccccc1)S(=O)(=O)c1nc2ccccc2s1` (stereo not given) the growth inhibition was 31.2% (inactive).
